This is an account of results in PubChem BioAssay (NCATS).

Records with an inconclusive call do not appear. Calls of active or inactive are those of the source. Calls come from the whole dose curve; as a rule, active = well fitted curve in the direction sought with a large enough effect; inconclusive = small, poorly fitted or top-dose-only effect, or another doubt; inactive = no such curve, though single readings can be large; an effect the other way counts as inactive or inconclusive.

The nature of test [1]: Quantitative High-Throughput drug screen in 47 multiple myeloma cell lines against the NCATS MIPE library collection: KHM11_PLB cell viability assay (AID 1918962). Note: nearly all actives have a fitted effect of over 35% in size. The gist of the method: (§1)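 Luminescent ATP measurement with CellTiter-Glo gives viability, scaled between DMSO-only wells (100%) and media-only wells (0%). Cells, 500 per well, faced library compounds for 48 hours at 37C.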

Test [2] in a line: Quantitative High-Throughput drug screen in 47 multiple myeloma cell lines against the NCATS MIPE library collection: JIM3_ECACC cell viability assay (AID 1918963; note: nearly all actives have a fitted effect of over 35% in size). The gist of the method:
as §1

Test [3] can be described thus: Quantitative High-Throughput drug screen in 47 multiple myeloma cell lines against the NCATS MIPE library collection: JIM1_ECACC cell viability assay (AID 1918964). The gist of the method: (§2)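 Relative luminescence from CellTiter-Glo served as the viability signal, referenced to DMSO-treated (100%) and cell-free medium (0%) controls. Treatment lasted 48 hours at 37C with 500 cells per well.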

A short description of test [4]: Quantitative High-Throughput drug screen in 47 multiple myeloma cell lines against the NCATS MIPE library collection: JJN3_DSMZ cell viability assay (AID 1918966; note: nearly all actives have a fitted effect of over 50% in size). The gist of the method:
as §2

A short description of test [5]: Quantitative High-Throughput drug screen in 47 multiple myeloma cell lines against the NCATS MIPE library collection: H1112_PLB cell viability assay (AID 1918967; note: nearly all actives have a fitted effect of over 30% in size). Summed up:
as §2

Test [6] in a line: Quantitative High-Throughput drug screen in 47 multiple myeloma cell lines against the NCATS MIPE library collection: KMS12BM_JCRB cell viability assay (AID 1918971). Note: nearly all actives have a fitted effect of over 35% in size. Summed up:
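We plated 500 myeloma cells per well, pinned in MIPE 4.0 compounds, and incubated for 48 hours at 37C. ATP was then quantified with CellTiter-Glo, with DMSO and media-only wells defining 100% and 0%.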

Test [7] can be described thus: Quantitative High-Throughput drug screen in 47 multiple myeloma cell lines against the NCATS MIPE library collection: INA6_PLB cell viability assay (AID 1918965; note: nearly all actives have a fitted effect of over 55% in size). The gist of the method:
(§3)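 Steps: seed 500 cells per well; pin-transfer MIPE 4.0 library; incubate 48 h at 37C, 5% CO2, humidified; add CellTiter-Glo, 5 min room temperature; read luminescence.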

Test [8] can be described thus: Quantitative High-Throughput drug screen in 47 multiple myeloma cell lines against the NCATS MIPE library collection: Karpas25_ECACC cell viability assay (AID 1918968; note: nearly all actives have a fitted effect of over 35% in size). Summed up: as §2
Test [9] in a line: Quantitative High-Throughput drug screen in 47 multiple myeloma cell lines against the NCATS MIPE library collection: KMS12PE_JCRB cell viability assay (AID 1918972). Note: nearly all actives have a fitted effect of over 30% in size. The gist of the method: as §3
A short description of test [10]: Quantitative High-Throughput drug screen in 47 multiple myeloma cell lines against the NCATS MIPE library collection: KMS27_JCRB cell viability assay (AID 1918970). Note: nearly all actives have a fitted effect of over 30% in size. As to conditions: KMS27 myeloma cells, CellTiter-Glo ATP viability, 48 h; viability (% of DMSO): at 45.8 µM (top of the series). The gist of the method: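 ATP-based viability (CellTiter-Glo luminescence) is measured in cells treated 48 h with approved and investigational drugs at 37 °C. Controls are DMSO-only wells for full viability and media-only wells for none.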
Potency is the fitted concentration of half-maximal effect.

With `C[C@@H](O)[C@H]1C(=O)N2C(C(=O)OCOC(=O)C(C)(C)C)=C(SC3CN(C4=NCCS4)C3)[C@H](C)[C@H]12`, the Potency entry in test [1], in test [2], in test [3], in test [5] and in [6] was “inactive” in each case. Moreover, in [4], the Potency was 16.6 µM (active).

For `NC1(C(=O)N[C@@H](CCO)c2ccc(Cl)cc2)CCN(c2ncnc3[nH]ccc23)CC1`, the Potency in test [1] is 1.87 µM (active); in test [2], 1.05 µM (active); in test [3], 0.209 µM (active); in test [7], 7.43 µM (active); in test [4] it was 2.96 µM (active); in test [5], 7.43 µM (active). Besides, the Potency in test [8] and in [9] was 0.418 µM (active) each time. For the same compound, the Potency result in test [6] is “inactive”.

Take `CC(C)n1c(C=C[C@H](O)C[C@H](O)CC(=O)O)c(-c2ccc(F)cc2)c2ccccc21`: the Potency in test [1] is 14.8 µM (active); in test [2], 16.6 µM (active); in [7] it was 10.5 µM (active); in [5], 16.6 µM (active); in test [8], 14.8 µM (active); in test [10], 3.72 µM (active). For the same compound, the Potency in test [9] is 3.32 µM (active). Also, the Potency entry in test [4] was “inactive”.

`O=S(=O)(NCCNCC=Cc1ccc(Br)cc1)c1cccc2cnccc12`: the Potency was 9.35 µM (active) in test [1]; 16.6 µM (active) in test [2]; 4.18 µM (active) in test [3]; 7.43 µM (active) in test [7]; 16.6 µM (active) in test [4]; 14.8 µM (active) in test [5]. Also, the Potency in test [8] is 9.35 µM (active); in test [10], 13.2 µM (active); in test [6], 16.6 µM (active); in test [9], 16.6 µM (active).

For the compound `C=C[C@@H]1CN2CCC1C[C@@H]2C(O)c1ccnc2ccc(OC)cc12` (stereo partly specified), the Potency entry in test [1], in test [2], in test [3], in test [5], in test [10] and in [9] was “inactive” throughout. Further, the Potency in test [4] was 16.6 µM (active); in test [8], 1.66 µM (active).

For the compound `CCNC(=O)[C@H]1O[C@@H](n2cnc3c(N)nc(NCCc4ccc(CCC(=O)O)cc4)nc32)[C@H](O)[C@H]1O`, the Potency in [1] was 0.0469 µM (active); in test [7], 0.209 µM (active); in test [4], 0.059 µM (active); in test [8], 0.105 µM (active); in test [6], 3.32 µM (active); in test [9] it was 0.132 µM (active). In addition, the Potency entry in [2], in test [3] and in test [5] was “inactive” in each case.

Turning to `NC(=O)c1noc([C@H](CCCC2CCCCC2)CC(=O)NO)n1`, the Potency is 20.9 µM (active) in [1]; 23.5 µM (active) in test [2]; 5.9 µM (active) in test [3]; 14.8 µM (active) in test [7]; 16.6 µM (active) in test [5]; 14.8 µM (active) in [8]. Besides, the Potency was 7.43 µM (active) in test [10], 7.43 µM (active) in test [6] and 5.26 µM (active) in test [9].

For the compound `Cc1nc(NC(=O)N2CCC[C@@H]2C(N)=O)sc1-c1csc(C(C)(C)C)n1`, the Potency in test [1] is 3.72 µM (active); in test [2] it was 5.9 µM (active); in [3], 1.32 µM (active); in [7] it was 16.6 µM (active); in test [4], 6.62 µM (active); in test [5], 2.09 µM (active). The Potency in [8] was 5.9 µM (active); in test [10], 2.35 µM (active); in test [9], 4.69 µM (active).

Take `O=c1[nH]nc(OCCCc2ccc(Cl)cc2)c(NCc2cccnc2)c1Br`: the Potency is 2.96 µM (active) in test [1]; 8.33 µM (active) in test [2]; 8.33 µM (active) in test [3]; 4.69 µM (active) in test [7]; 20.9 µM (active) in [4]; 10.5 µM (active) in test [5]. Further, the Potency in test [8] is 6.62 µM (active); in test [10], 7.43 µM (active); in test [6], 18.7 µM (active); in [9], 2.64 µM (active).

In the case of `CN(C)CCOc1ccc(-c2nc(-c3ccc4c(c3)CCC4=NO)c(-c3ccncc3)[nH]2)cc1`, the Potency was 1.32 µM (active) in test [1]; 23.5 µM (active) in test [2]; 18.7 µM (active) in test [3]; 16.6 µM (active) in [4]; 23.5 µM (active) in test [5]; 14.8 µM (active) in test [8]. Moreover, the Potency is 6.62 µM (active) in test [10], 20.9 µM (active) in test [6] and 10.5 µM (active) in [9].

Regarding `O=C(O)c1ccc(O)c2ncc(N3CCOCC3)cc12`, the Potency result in test [1] and in test [7] was “inactive” throughout. Further, the Potency in [2] was 18.7 µM (active); in test [3], 20.9 µM (active); in [8], 18.7 µM (active); in test [10] it was 23.5 µM (active); in [9] it was 26.4 µM (active).

In the case of `CCOC(=O)N1CCN([N+]([O-])=NOc2cc(ON=[N+]([O-])N3CCN(C(=O)OCC)CC3)c([N+](=O)[O-])cc2[N+](=O)[O-])CC1`, the Potency in test [1] is 6.62 µM (active); in test [2] it was 9.35 µM (active); in [7] it was 2.35 µM (active); in test [4], 2.96 µM (active); in [5], 5.9 µM (active); in [8], 2.64 µM (active). The Potency in [6] was 5.26 µM (active). In addition, the Potency entry in [3] and in [9] was “inactive” each time.

For `CCC(C)SSc1ncc[nH]1` (stereo unspecified), the Potency in [1] was 13.2 µM (active); in [2], 14.8 µM (active); in test [7], 4.69 µM (active); in test [4], 4.69 µM (active); in test [5], 5.26 µM (active); in [8], 4.18 µM (active). Besides, the figures for the Potency in test [10], in [6] and in test [9] were 10.5 µM (active), 13.2 µM (active) and 9.35 µM (active), respectively.

Turning to `CNC(=O)c1cc(Oc2ccc(NC(=O)Nc3ccc(Cl)c(C(F)(F)F)c3)c(F)c2)ccn1`, the Potency in test [1] was 0.059 µM (active); in test [2] it was 3.32 µM (active); in test [3], 13.2 µM (active); in [7], 5.9 µM (active); in [4], 29.6 µM (active); in [8], 2.64 µM (active). The Potency in test [10] was 7.43 µM (active); in test [6], 18.7 µM (active); in test [9], 4.69 µM (active).
